Consider nine compounds from PubChem BioAssay (Tox21).

Results filed as inconclusive are left out. Activity calls are given as the source filed them. Unless noted, calls follow the shape of the dose curve; as a rule, active = well fitted curve in the direction sought with a large enough effect in the repeat runs; inconclusive = weak or mixed curves; inactive = no such curve, though single readings can be large; an effect the other way counts as inactive or inconclusive.

Test [1] is described as follows: qHTS assay to identify small molecule antagonists of the estrogen receptor alpha (ER-alpha) signaling pathway using the BG1 cell line in the presence of 0.1 nM 17-beta-estradiol - cell viability counter screen (AID 1259241). Also: nearly all actives have a fitted effect of over 40% in size. The procedure, abridged:
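Following 5 days in phenol red-free medium with charcoal-stripped serum, VM7Luc4E2 cells received test compounds alongside 0.1 nM 17beta-estradiol (final) at 37C for 22 hr. Live cells were then quantified via protease-substrate fluorescence.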
(In general: Quantitative high-throughput screening tests each substance at several concentrations.)

A short description of test [2]: qHTS assay to identify small molecule antagonists of the androgen receptor (AR) signaling pathway using the MDA cell line in the presence of 0.5 nM R1881 - cell viability counter screen (AID 1259242). Also: nearly all actives have a fitted effect of over 45% in size. The procedure, abridged: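 Human breast carcinoma MDA-kb2 cells, cultured without CO2, receive compounds alongside 0.5 nM (final) R1881 agonist. After 16 hr at 37C, viability is taken as live-cell protease signal.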

Test [3] in a line: qHTS assay to identify small molecule HDAC inhibitors (AID 1259364).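 Also: wild-type HCT-116 cells with endogenous class I/II HDAC activity; top concentration of the series differs between compounds; nearly all actives have a fitted effect of over 45% in size.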 An outline of the steps: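 After a 2 hr compound incubation (37C, 5% CO2), HCT-116 cells seeded at 1,500/well the day before received HDAC-Glo reagent; signal read as luminescence after 30 min at room temperature.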
A short description of test [4]: qHTS assay to identify small molecule HDAC inhibitors - cell viability counter screen (AID 1259365). Also: series mostly up to about 92 µM; nearly all actives have a fitted effect of over 50% in size. The procedure, abridged:
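HCT-116 wild-type, overnight attachment; 2hr drug exposure, 37C; CellTiter-Glo luminescent ATP readout after 30min RT.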

The nature of test [5]: qHTS assay to identify small molecule agonists of the sonic hedgehog signaling (Shh) pathway - cell viability counter screen (AID 1259366). Also: nearly all actives have a fitted effect of over 50% in size. The procedure, abridged: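 Compounds in DMSO were pin-transferred onto 3T3 Gli1-Luc cells that had settled 4hr; plates then stood 24hr at 37C and 5% CO2. One hour before the end, CellTiter-Fluor was added and fluorescence recorded.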
The nature of test [6]: qHTS assay to identify small molecule antagonists of the sonic hedgehog signaling (Shh) pathway - cell viability counter screen (AID 1259367). Also: nearly all actives have a fitted effect of over 55% in size. The procedure, abridged:
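Tox21 library chemicals were tested on a Gli1-Luc NIH/3T3 clone (2,000 cells/well) stimulated by conditioned medium; viability was quantified as fluorescence from CellTiter-Fluor reagent added at 23 hr.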

Test [7] can be described thus: qHTS assay to identify small molecule agonists of the sonic hedgehog signaling (Shh) pathway (AID 1259368; calls by dose curve;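 also: NIH/3T3-derived 3T3Gli1-Luc cells carrying a stable Gli1-driven firefly luciferase reporter; series mostly up to about 92 µM; nearly all actives have a fitted effect of over 15% in size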). An outline of the steps: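 Stable NIH/3T3 Gli1-Luc reporter clone; 24 hr cpd exposure after a 4 hr settling period; luminescence endpoint.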
The target in test [8] is Estrogen receptor beta (Homo sapiens) (UniProt Q92731). Kind of test: qHTS assay to identify small molecule agonists of the estrogen receptor beta (ER-beta) signaling pathway (AID 1259377; active = well fitted activation curve with a large enough effect in the signal ratio in the repeat runs, not every such curve was filed as active; the % refers to the signal ratio). The procedure, abridged:
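qHTS in ER-beta-UAS-bla HEK293T cells: 6 hr settling, then 16 hr compound at 37C, then LiveBLAzer substrate 2 h at RT before fluorescence reading.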

Test [9] is described as follows: qHTS assay to identify small molecule agonists of the estrogen receptor beta (ER-beta) signaling pathway - cell viability counter screen (AID 1259380). Also: nearly all actives have a fitted effect of over 30% in size. Also: potency is read from the fitted curve at half-maximal effect. An outline of the steps:
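In this qHTS counter screen, HEK293T cells carrying an ER-beta/UAS beta-lactamase reporter, grown in 2% charcoal-stripped FBS, received compound for 16 hr; ATP-based CellTiter-Glo luminescence was then read after 30 min at room temperature.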

Test [10] in a line: qHTS assay to identify small molecule antagonists of the estrogen receptor beta (ER-beta) signaling pathway - cell viability counter screen (AID 1259382). Also: nearly all actives have a fitted effect of over 55% in size. Also: potency is read from the fitted curve at half-maximal effect. The procedure, abridged: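 HEK293T ER-beta-UAS-bla, 2% charcoal-stripped FBS; compounds + 1nM E2 16 hr 37C; CellTiter-Glo luminescence, 30 min RT.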
Test [11] in a line: qHTS assay to identify small molecule agonists or antagonists of the thyroid stimulating hormone receptor (TSHR) signaling pathway - wild type cell line counter screen (AID 1259384; calls by dose curve). The procedure, abridged:
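Wild-type Hek293 cells, 800/well, 18 h at 37C, then compound with Ro20-1724 for 30 min RT. cAMP by HTRF (cAMP-d2/anti-cAMP cryptate), 1 h RT, fluorescence read. 15 concentrations, triplicates.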

A short description of test [12]: qHTS assay to identify small molecule agonists of the estrogen receptor alpha (ER-alpha) signaling pathway in the presence of an antagonist - cell viability counter screen (AID 1259386).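 Also: series mostly up to about 92 µM; cells exposed to compounds for 22 h at 37 °C before the viability read; nearly all actives have a fitted effect of over 30% in size.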 The procedure, abridged: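 Steps: 5-day stripped-FBS culture; seed and incubate 24hr; add ICI-182,780 (10.0nM final); pin 15-point compound titration; incubate 22hr at 37C; add CellTiter-Fluor at 21hr; read fluorescence.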

Test [13] in a line: qHTS assay to identify small molecule agonists of the androgen receptor (AR) signaling pathway in the presence of an antagonist - cell viability counter screen (AID 1259379).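 Also: MDA-kb2 human breast cancer cells carrying an MMTV luciferase reporter; series mostly up to about 92 µM; nearly all actives have a fitted effect of over 25% in size.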 The procedure, abridged: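 Counter screen for cell viability run in parallel with the AR agonist-mode luciferase assay. MDA-kb2 cells were co-treated with nilutamide (3.0uM final) and compounds, then incubated 16 hr at 37C, and CellTiter-Fluor fluorescence was measured.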

Test [14] in a line: qHTS assay to identify small molecule antagonists of the sonic hedgehog signaling (Shh) pathway (AID 1259369; calls by dose curve; also: nearly all actives have a fitted effect of over 45% in size; also: potency is read from the fitted curve at half-maximal effect). The procedure, abridged:
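Gli1 transcriptional reporter (firefly Luc) in NIH/3T3 background, conditioned-medium activated. 24hr exposure, luminescence endpoint.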

Test [15] deals with Estrogen receptor (Homo sapiens) (UniProt P03372). Kind of test: qHTS assay to identify small molecule agonists of the estrogen receptor alpha (ER-alpha) signaling pathway in the presence of an antagonist (AID 1259383; calls by dose curve; also: top concentration of the series differs between compounds; nearly all actives have a fitted effect of over 15% in size). The procedure, abridged:
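ER-alpha agonism measured under antagonist challenge: 10.0nM ICI-182,780 (final) plus compound, 15 concentrations, 22hr, VM7Luc4E2 ERE-luciferase cells. Read by luminescence.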

Test [16] addresses Estrogen receptor beta (Homo sapiens) (UniProt Q92731). Kind of test: qHTS assay to identify small molecule antagonists of the estrogen receptor beta (ER-beta) signaling pathway (AID 1259378; active = well fitted inhibition curve with a large enough effect in the signal ratio in the repeat runs, not every such curve was filed as active; the % refers to the signal ratio). An outline of the steps: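 ER-beta-UAS-bla HEK293T cells in 2% charcoal-stripped FBS medium treated with compound plus 1nM final 17-beta-estradiol for 16 hr at 37C. Beta-lactamase reporter read by FRET substrate fluorescence after 2 hours at room temperature.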

Test [17] concerns the target Thyrotropin receptor (Homo sapiens) (UniProt P16473). Kind of test: qHTS assay to identify small molecule antagonists of the thyroid stimulating hormone receptor (TSHR) signaling pathway (AID 1259385; calls by dose curve; also: nearly all actives have a fitted effect of over 20% in size). An outline of the steps:
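TSHR-HEK293 cells (800/well) plated 18 h, then compounds with Ro20-1724 and TSH at 1.5 ng/mL final, 30 min at room temperature. cAMP quantified by HTRF (cAMP-d2/anti-cAMP-cryptate, 1 h); 15 concentrations in triplicate.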

Sequence of Estrogen receptor beta (Homo sapiens) (Q92731 whole entry, looked up): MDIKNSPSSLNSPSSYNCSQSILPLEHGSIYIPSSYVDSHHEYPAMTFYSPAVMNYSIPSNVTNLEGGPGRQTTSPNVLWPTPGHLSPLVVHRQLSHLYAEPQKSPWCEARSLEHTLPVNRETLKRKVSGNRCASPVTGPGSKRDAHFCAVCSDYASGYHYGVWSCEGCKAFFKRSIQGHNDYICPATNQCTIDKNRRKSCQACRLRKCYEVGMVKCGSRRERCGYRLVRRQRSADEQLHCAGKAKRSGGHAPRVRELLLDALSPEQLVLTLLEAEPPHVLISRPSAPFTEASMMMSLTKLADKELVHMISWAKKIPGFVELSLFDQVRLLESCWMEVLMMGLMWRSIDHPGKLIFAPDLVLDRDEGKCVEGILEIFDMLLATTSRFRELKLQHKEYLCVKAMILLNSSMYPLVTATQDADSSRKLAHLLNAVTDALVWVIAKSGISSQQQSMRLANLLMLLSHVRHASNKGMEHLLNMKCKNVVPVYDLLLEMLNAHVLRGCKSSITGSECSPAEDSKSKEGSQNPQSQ
Sequence of Estrogen receptor (Homo sapiens) (P03372 whole entry, looked up): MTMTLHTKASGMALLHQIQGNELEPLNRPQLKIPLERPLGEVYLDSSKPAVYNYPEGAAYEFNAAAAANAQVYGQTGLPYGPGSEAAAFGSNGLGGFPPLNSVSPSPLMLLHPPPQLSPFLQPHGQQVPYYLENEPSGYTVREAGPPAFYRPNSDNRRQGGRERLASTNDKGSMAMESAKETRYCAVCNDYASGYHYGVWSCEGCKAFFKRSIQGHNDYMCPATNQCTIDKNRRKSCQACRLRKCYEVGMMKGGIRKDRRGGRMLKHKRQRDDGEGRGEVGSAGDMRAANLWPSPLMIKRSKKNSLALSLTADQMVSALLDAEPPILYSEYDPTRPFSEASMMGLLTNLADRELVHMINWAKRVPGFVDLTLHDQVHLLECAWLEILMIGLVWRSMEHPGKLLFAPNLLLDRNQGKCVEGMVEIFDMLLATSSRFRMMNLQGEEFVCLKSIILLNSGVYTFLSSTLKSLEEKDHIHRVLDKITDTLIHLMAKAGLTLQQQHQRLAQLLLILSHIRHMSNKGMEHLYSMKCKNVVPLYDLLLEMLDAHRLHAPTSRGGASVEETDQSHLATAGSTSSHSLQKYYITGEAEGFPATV
Sequence of Thyrotropin receptor (Homo sapiens) (P16473 whole entry, looked up): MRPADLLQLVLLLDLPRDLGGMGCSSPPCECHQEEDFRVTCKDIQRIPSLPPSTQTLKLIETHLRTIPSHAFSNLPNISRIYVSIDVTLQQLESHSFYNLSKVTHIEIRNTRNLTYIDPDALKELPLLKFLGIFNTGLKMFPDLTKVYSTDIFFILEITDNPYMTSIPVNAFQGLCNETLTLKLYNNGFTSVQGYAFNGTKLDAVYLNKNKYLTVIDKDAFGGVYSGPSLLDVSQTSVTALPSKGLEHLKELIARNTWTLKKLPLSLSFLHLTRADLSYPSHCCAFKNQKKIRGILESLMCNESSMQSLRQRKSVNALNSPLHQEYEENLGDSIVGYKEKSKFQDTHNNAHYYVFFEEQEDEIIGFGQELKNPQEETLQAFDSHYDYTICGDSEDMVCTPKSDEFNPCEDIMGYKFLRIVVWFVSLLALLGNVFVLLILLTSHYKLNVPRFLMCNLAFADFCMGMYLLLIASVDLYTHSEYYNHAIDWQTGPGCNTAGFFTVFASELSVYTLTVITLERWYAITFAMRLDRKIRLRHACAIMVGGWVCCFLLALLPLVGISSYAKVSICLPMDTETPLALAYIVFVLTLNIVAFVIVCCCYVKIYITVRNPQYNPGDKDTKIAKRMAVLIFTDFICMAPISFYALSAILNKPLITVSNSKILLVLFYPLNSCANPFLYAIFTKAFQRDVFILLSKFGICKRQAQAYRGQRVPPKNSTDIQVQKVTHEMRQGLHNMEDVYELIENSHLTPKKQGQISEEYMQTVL

As to `CCOP(=S)(OCC)SC(CCl)N1C(=O)c2ccccc2C1=O` (stereo not drawn), the Potency result in test [1], in [2], in [3], in test [4], in test [5] and in [6] was “inactive” throughout. The Potency entry in test [7], in test [8], in [9], in test [10], in test [11] and in test [12] was “inactive” each time.

As to `CCCC[N+]1(C)CCCC1` (tested in a mixture with another compound), the Potency entry in [1], in test [2], in [3], in test [4], in test [5] and in test [6] was “inactive” each time. Moreover, the Potency result in test [7], in test [13], in [9], in test [10] and in [12] was “inactive” each time.

As to `CC(C)[C@@H](Nc1ccc(C(F)(F)F)cc1Cl)C(=O)OC(C#N)c1cccc(Oc2ccccc2)c1` (stereo partly drawn), the Potency result in [1], in test [2], in test [3], in test [5], in test [6] and in [7] was “inactive” in each case. Further, the Potency entry in test [14], in test [8], in test [13], in [9], in test [10] and in test [15] was “inactive” in each case. Besides, in [12], the Potency result is “inactive”.

Take `Nc1cc(Cl)ccc1Cl`: the Potency entry in [1], in [2], in [3], in test [4], in test [5] and in test [6] was “inactive” each time. Moreover, the Potency result in [14], in [8], in test [16], in test [13], in test [9] and in [10] was “inactive” throughout. The Potency result in [11], in test [17] and in test [12] was “inactive” in each case.

For `CCN(CC)Cc1nccn1-c1ccc([N+](=O)[O-])cc1C(=O)c1ccccc1Cl`, the Potency result in [1], in test [2], in test [3], in test [4], in test [14] and in [8] was “inactive” each time. Also, the Potency entry in [9], in test [10], in test [11], in test [17] and in test [12] was “inactive” in each case.

For `C[N+]1(C)[C@@H]2CC[C@H]1CC(OC(=O)C(CO)c1ccccc1)C2` (stereo partly drawn), the Potency result in [1], in test [2], in [3], in [4], in test [5] and in [6] was “inactive” in each case. The Potency entry in test [7], in test [8], in test [16], in test [13], in test [9] and in test [10] was “inactive” throughout. The Potency entry in [11], in [17] and in [12] was “inactive” in each case.

For `CCCCN(CCCC)C(=S)[S-].CCCCN(CCCC)C(=S)[S-].[Ni+2]`, the Potency entry in test [1], in [2], in test [3], in [4], in test [5] and in [6] was “inactive” in each case. Further, the Potency entry in test [7], in test [13], in test [9], in test [10], in [15] and in test [12] was “inactive” throughout.

Consider `CNC(=O)Oc1cc(C)cc(C(C)C)c1`, for which the Potency result in test [1], in [2], in test [3], in [4], in test [5] and in test [6] was “inactive” each time. Besides, the Potency entry in test [14], in [8], in [16], in test [10], in test [15] and in test [12] was “inactive” each time.

Regarding `C[C@]12Cc3cn[nH]c3C[C@@H]1CC[C@@H]1[C@@H]2CC[C@@]2(C)[C@H]1CC[C@]2(C)O`, the Potency entry in test [1], in [2], in test [3], in test [4], in test [5] and in test [13] was “inactive” throughout. Also, the Potency entry in test [11], in test [17] and in test [12] was “inactive” in each case. The Potency in test [14] was 13.3 µM (active); in test [9] it was 8.41 µM (active); in [10], 6.68 µM (active).
